# Mm-Cpn inhibitor = Inhibitors of TCP-1 ring complex (TRiC) of Methanococcus maripaludis (MmCpn): qHTS. 0.031% of 330,000 active. purified Mm-Cpn ATPase, ADP Transcreener TR-FRET. Chaperonin Mm-Cpn (Methanococcus maripaludis). Potency, µM (top dose mostly 76.9 µM), inactives show at the top dose activity, negative = inhibition, usual class: inhibitors; further: potency means the concentration at half of the fitted maximal effect; on the % scale 0 is the no-effect control and ±100 the full control effect; nearly all actives have a fitted effect of over 80% in size
#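 Reaction buffer contained 30 mM Tris pH 7.4, 100 mM KCl, 5 mM MgCl2 and 1 mM DTT. Mm-CPN (25 nM final) hydrolysed 10 uM ATP over 30 min at 37°C; ADP was read by HTRF.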
# CCT modulator = High-Throughput Screening for Modulators of Cytosolic Chaperonin Activity | 0.3% of 360,000 active | activity change, % (test concentration not listed), hits read low | purified chaperonin ATPase assay, HTRF ADP detection, 30 min; in the data active means activity change below about -30%; further: on the % scale 0 is the no-effect control and ±100 the full control effect
#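 Enzyme 40 or 20 nM (batch-dependent) in Tris pH 7.4/KCl/MgCl2/DTT; cpd 76 uM single point; ATP 10 uM; 30 min 37 °C; Transcreener ADP HTRF detection, 30 min RT; ratio 665/615.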
# VDR inh = Inhibitors of the vitamin D receptor (VDR): qHTS; Vitamin D3 receptor (Homo sapiens), P11473; VDR-SRC2-3 peptide fluorescence polarization, 2 h; Potency, µM, for the others: max response, negative = inhibition, actives largely listed as inhibitors; 0.93% of 400,000 active; AID 504847, 2011; further: potency means the concentration at half of the fitted maximal effect; on the % scale 0 is the no-effect control and ±100 the full control effect
# Target sequence (P11473 whole entry, looked up): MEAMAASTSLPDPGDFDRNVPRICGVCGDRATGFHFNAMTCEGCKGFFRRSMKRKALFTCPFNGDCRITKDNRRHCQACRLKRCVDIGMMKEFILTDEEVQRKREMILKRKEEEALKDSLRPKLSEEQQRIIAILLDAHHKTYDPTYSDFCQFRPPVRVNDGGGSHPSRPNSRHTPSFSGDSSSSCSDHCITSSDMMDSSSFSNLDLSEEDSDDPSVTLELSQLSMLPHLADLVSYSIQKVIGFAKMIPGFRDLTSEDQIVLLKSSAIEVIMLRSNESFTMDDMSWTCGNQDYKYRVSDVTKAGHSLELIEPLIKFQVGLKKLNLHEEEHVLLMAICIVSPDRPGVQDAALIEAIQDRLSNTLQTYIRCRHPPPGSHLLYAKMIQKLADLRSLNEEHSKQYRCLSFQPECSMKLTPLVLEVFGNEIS
#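 The screen uses fluorescence polarization to detect compounds that interfere with recruitment of the SRC2-3 coactivator peptide to VDR; plates are read after 2 h at room temperature.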
# PLK1 PBD inh = qHTS for Inhibitors of PLK1-PDB (polo-like kinase 1 - polo-box domain): Primary Screen; Potency, µM, without a hit: max response, negative = inhibition, usual class: inhibitors; Plk1 PBD binding of FITC phosphopeptide, fluorescence polarization; Serine/threonine-protein kinase PLK1 (Homo sapiens), P53350; 2.8% of 360,000 active; further: potency means the concentration at half of the fitted maximal effect; series mostly up to about 57 µM; on the % scale 0 is the no-effect control and ±100 the full control effect; nearly all actives have a fitted effect of over 65% in size
# Sfp PPTase inh = qHTS Assay for Inhibitors of Bacillus subtilis Sfp phosphopantetheinyl transferase (PPTase). 4'-phosphopantetheinyl transferase ffp (Bacillus subtilis), Q9F4F7. Biochemical Sfp PPTase activity, qHTS. Potency, µM, for the others: largest response in the series, negative = inhibition, usual class: inhibitors. 3.5% of 310,000 active;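 further: the enzyme is Sfp with the accession as filed and its product quenches rhodamine fluorescence; potency means the concentration at half of the fitted maximal effect; 0% = enzyme reaction without inhibitor and -100% = no enzyme wells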
#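 Fluorescence-quenching assay: 15 nM Sfp-PPTase preincubated 15 min at room temperature with compound, then 5 uM rhodamine-CoA and 12.5 uM BHQ-2-labelled YbbR peptide added. Fluorescence (ex 525/em 598 nm) read at start and after 30 min; difference gives rate.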
# G9a inh = qHTS Assay for Inhibitors of Histone Lysine Methyltransferase G9a; Histone-lysine N-methyltransferase EHMT2 (Homo sapiens), Q96KQ7; G9a H3K9 monomethylation, AlphaScreen, 2 h; Potency, µM (titrated, usually from 102 µM), inactives show at the top dose activity, negative = inhibition, usual class: inhibitors; 8.8% of 350,000 active; AID 504332, 2011; further: potency means the concentration at half of the fitted maximal effect; on the % scale 0 is the no-effect control and ±100 the full control effect; nearly all actives have a fitted effect of over 75% in size
# Target sequence (Q96KQ7 913-1193 limits assumed): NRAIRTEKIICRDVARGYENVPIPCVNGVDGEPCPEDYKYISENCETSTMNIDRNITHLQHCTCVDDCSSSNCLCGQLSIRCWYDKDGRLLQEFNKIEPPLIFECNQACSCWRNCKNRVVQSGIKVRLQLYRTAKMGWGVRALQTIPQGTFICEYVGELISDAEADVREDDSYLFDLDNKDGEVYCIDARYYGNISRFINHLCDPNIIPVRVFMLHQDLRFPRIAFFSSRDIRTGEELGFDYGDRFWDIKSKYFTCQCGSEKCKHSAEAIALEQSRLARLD
#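 Step 1: enzyme (final 20 nM) with compound, 15 min RT. Step 2: substrate peptide 500 nM and SAM 20 uM, 2 h RT. Step 3: anti-H3K9me1 antibody and AlphaScreen beads, 10 min, then plate read.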
# USP1 UbRho = Inhibitors of USP1/UAF1: Hit Validation in Primary Assay | Ub-Rhodamine cleavage, fluorescence kinetic read | shares compounds with VDR inh | 50% of 50 active | AID 540327, 2011 | Potency, µM (highest dose often 56.8 µM), inactives show top-dose activity change, negative = inhibition, usual class: inhibitors
# VDR confirm = qHTS for Inhibitors of the vitamin D receptor (VDR): Hit Validation in Primary Screen; shares compounds with VDR inh; VDR-coactivator inhibition assay, qHTS confirmation; Potency, µM, most hits filed as inhibitors; 89% of 840 active; further: potency means the concentration at half of the fitted maximal effect
# VDR FP = qHTS for Inhibitors of the vitamin D receptor (VDR): Hit Validation using a Fluorescein Assay; Potency, µM (highest dose often 57.1 µM), for inactives: top-dose activity change, negative = inhibition, most hits filed as inhibitors; shares compounds with VDR inh; VDR-coactivator binding, fluorescein fluorescence polarization; 48% of 840 active; AID 602200, 2012; further: potency means the concentration at half of the fitted maximal effect
# VDR bla = qHTS for Inhibitors of the vitamin D receptor (VDR): Hit Validation using a Beta-Lactamase Assay | Potency, µM (titrated, usually from 46.1 µM), inactives show top-dose activity change, negative = inhibition, actives largely listed as inhibitors | 23% of 840 active | shares compounds with VDR inh | VDR beta-lactamase reporter cells, FRET ratio; cells co-treated with VDR agonist LG190178 | AID 602202, 2012; further: potency means the concentration at half of the fitted maximal effect; on the % scale 0 is the no-effect control and ±100 the full control effect
# VDR viability = qHTS for Inhibitors of the vitamin D receptor (VDR): Hit Validation using a Cytotoxicity Assay | 18% of 840 active | cytotoxicity counter-screen, cell viability, qHTS | shares compounds with VDR inh | Potency, µM (highest dose often 48.3 µM), for inactives: at the top dose activity change, negative = cytotoxicity, most hits filed as cytotoxic;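 further: potency means the concentration at half of the fitted maximal effect; plate controls were DMSO for no effect and high-concentration cycloheximide for full effect; nearly all actives have a fitted effect of over 75% in size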
# * marks the source's active call; other numbers are inactive results; ? = inconclusive; · = no result shown; [ ] = another dose, or the depositor's remark. Only some compounds are listed: those with a hit (about 10% of all), similar ones and a draw of the others. Unless noted, the call rests on the fitted dose curve; in most records, active means well fitted curve in the direction sought with a large enough effect; inconclusive means small, poorly fitted or top-dose-only effect, or another doubt; inactive means no such curve, though single readings can be large; an effect the other way counts as inactive or inconclusive.
SMILES,Mm-Cpn inhibitor,CCT modulator,VDR inh,PLK1 PBD inh,Sfp PPTase inh,G9a inh,VDR confirm,VDR FP,VDR bla,VDR viability,others
CCn1c2ccccc2c2nc3cc(S(=O)(=O)N4CCOCC4)ccc3nc21,0%,0,28µM*,0.67µM*,6.3µM*,2.2µM*,6*,?,10%,?,
C[C@@H]1CCC2[C@@H](C)[C@@H](O)O[C@@H]3O[C@@]4(C)CC[C@@H]1[C@@]23OO4 (stereo not given in full),·,·,30%,·,7%,25%[59 µM],·,·,·,·,
N#CC1=C(N)C(C#N)(C#N)[C@H](c2cccnc2)[C@H]2CN(C(=O)OCc3ccccc3)CC=C12,-2%,0,13µM*,?,-20%,50µM*,27*,?,33%,13%,
COc1ccc(OC)c(NC(=O)c2nc(S(=O)(=O)Cc3ccccc3)ncc2Cl)c1,-1%,-10,10µM*,?,-5%,35µM*,12*,?,8.2µM*,8.2µM*,
CCOC(=O)N1CCN(C(=O)Cc2ccc(Cl)cc2)CC1,-3%,-2,-9%,-5%,19%,-31%,·,·,·,·,
CC(=O)Nc1ccc(S(=O)(=O)N2CCN(C(=O)C3COc4ccccc4O3)CC2)cc1 (stereo not given),0%,-6,-1%,-2%,6%,13%,·,·,·,·,
COc1ccc(CCNC(=O)Cc2c(C)c3cc4c(C)coc4cc3oc2=O)cc1OC,·,·,4%,·,·,3%[59 µM],·,·,·,·,
CC(N=Cc1cccc(O)c1O)c1ccccc1 (stereo not given),1%,-1,50µM*,?,?,1.3µM*,20*,10µM*,12µM*,-17%,
O=C(O)COc1cccc(-c2ocnc2-c2nc(-c3ccccc3)c(-c3ccccc3)o2)c1,·,·,?,·,?,·,·,·,·,·,USP1 UbRho=59µM*
CC(C)C[C@H](N)c1nnc(S(=O)(=O)Cc2ccc(F)cc2)o1,-2%,-6,32µM*,?,14µM*,?,?,20µM*,?,?,
CCOc1cc(/C=C2\N=C(C)OC2=O)cc(Cl)c1OCC(=O)OC,·,-2,45µM*,0%,·,·,9.5*,?,-2%,10%,
COc1ccc(/C=C/C(=O)c2ccc(C)c([N+](=O)[O-])c2)cc1O,-7%,0,35µM*,-25%,79µM*,45µM*,11*,7.9µM*,?,?,
COc1cccc(/C=C/C(=O)OCC(=O)c2c[nH]c3ccccc23)c1,-16%,1,3%,1%,·,-47%[59 µM],·,·,·,·,
Cc1ccc(C(=O)NC2(O)C(=O)c3ccccc3C2=O)cc1C,-2%,-2,10µM*,-22%,7%,50µM*,?,?,13%,-1%,
COc1ccc(-c2nc(C)c(CCNC(=O)C(=O)Nc3ccccc3OC)s2)cc1,·,·,-15%,·,·,8%[59 µM],·,·,·,·,
CN(Cc1ccccc1)C(=O)C(=O)Nc1ccc2nc3n(c(=O)c2c1)CCCCC3,·,·,5%,·,·,-2%[59 µM],·,·,·,·,
O=C(Nc1cc(S(=O)(=O)N2CCOCC2)ccc1N1CCCCC1)c1ccc(Cl)cc1,-16%,-1,?,5.3µM*,·,?,9.5*,?,2%,22%,
O=C(Nc1ccc(F)cc1)c1nc(S(=O)(=O)Cc2ccccc2)ncc1Cl,-1%,0,?,17µM*,?,·,3.5*,2.8µM*,3.3µM*,19µM*,
CCCCN1C(=O)C(=Nc2cccc3cnccc23)c2ccccc21,4%,-3,50µM*,-14%,7%,45µM*,15*,?,12%,29%,
Cn1cnc2c(=O)oc3ccc(S(=O)(=O)Nc4ccc(F)cc4)cc3c21,·,·,7%,·,·,-13%[59 µM],·,·,·,·,
CC[C@@]1(c2ccccc2)NC(=O)N(C)C1=O,·,·,1%,·,15%,16%[59 µM],·,·,·,·,
CCOC(=O)c1c(C)oc2c1c(C(c1cccnc1)N1CCOCC1)c(O)c1ccccc12 (stereo not given),-4%,-2,?,6.7µM*,?,4µM*,16*,13µM*,?,?,
Cc1cc(C)c2sc(NNC(=O)c3ccc(S(=O)(=O)N4CCc5ccccc5C4)cc3)nc2c1,0%,-2,4%,-11%,10%,?,·,·,·,·,
Nc1nc(-c2cccc(F)c2)cs1,2%,-3,35µM*,11µM*,-3%,·,24*,?,12%,7%,
N#CC1(NC(=O)CSc2nnc3n2CCCCC3)CCCCC1,1%,0,-13%,2%,·,·,·,·,·,·,
CCN(Cc1ccccc1)C(=O)c1cc2c(=O)[nH]c3ccc(C)cc3c2s1,·,·,-2%,·,·,-3%[59 µM],·,·,·,·,
O=C(c1ccccc1)N1CCN(C(=O)c2ccc([N+](=O)[O-])cc2)CC1,-9%,0,-3%,1%,6%,0%[59 µM],·,·,·,·,
CCCN(C(=O)c1cc2c(=O)oc3ccccc3c2s1)c1ccc(CC)cc1,·,·,6%,·,·,-3%[59 µM],·,·,·,·,
